From PubChem BioAssay AID977606 (Broad Institute, 2014)
The campaign covered roughly 1,500 compounds. About 430 (29%) were called active. No rule for the calls is given here. A selection follows. Results with a measured potency or affinity are listed apart.

Assay: glucose-independent GLuc insulin release activation – cell-based, INS-1E, Gaussia luciferase, luminescence, cherry-pick, counter-screen for glucose-dependent insulin secretion activators, dose response (AID 977606)
Conditions: INS-1E Gaussia luciferase insulin secretion, no glucose, 100% = twice neutral-control luminescence; series mostly up to 35 µM
In the case of `O=C(NCc1ccccc1)C(c1ccncc1)n1c(=O)c(-c2ccccc2)nc2ccccc21` (stereo not given), the outcome is reported as “inactive”. For `CN1CCC(N(C)S(=O)(=O)c2ccc(NC(=O)COc3cccc(Cl)c3)cc2)CC1`, the outcome was “inactive”. For `O=C(COc1ccccc1)Nc1ccccc1C(=O)NC1CC1`, the outcome was “inactive”. In the case of `N#CC1=C(N)Oc2n[nH]c(-c3ccc(F)cc3)c2C1c1cccnc1` (stereo not given), the outcome is reported as “inactive”. In the case of `COc1ccc(CCNS(=O)(=O)c2cn(C)cn2)cc1OC`, the outcome is reported as “inactive”. With `NC1=NC[C@H](Cc2ccccc2)N1CCCCC1CCCCC1` the outcome was “inactive”. In the case of `CN=C1c2ccccc2CN1c1cccc(C(=O)OC)c1`, the outcome is reported as “inactive”. For `Cc1ccc(S(=O)(=O)/N=C2\CN(C)C(=O)N2C)cc1`, the outcome was “inactive”. In the case of `CSc1ccc(/C=N/N(C)S(=O)(=O)c2ccc(C)cc2)cc1`, the outcome is reported as “inactive”. For `Cc1cc(Br)ccc1NC(=O)CN(C)C(=O)C1CSC2(C)CCC(=O)N12` (stereo not given), the outcome was “inactive”. With `Cc1ccc(NC2c3ncccc3C(=O)N2C2CCCCC2)cc1` (stereo not given) the outcome was “inactive”. In the case of `CCSc1nnc(-c2cccnc2)n1-c1ccc(C)c(Cl)c1`, the outcome is reported as “inactive”. For `Cc1ccc(-c2cc(C(=O)Nc3nn[nH]n3)c3ccccc3n2)c(C)c1`, the outcome was “inactive”. In the case of `COc1ccc(CCNC(=O)CCc2nc3ccccc3[nH]2)cc1OC`, the outcome is reported as “inactive”. For `Cc1ccc(-c2nnc3sc(-c4ccncc4)nn23)cc1`, the outcome was “inactive”. With `O=c1c2[nH]cnc2n(-c2ccc(F)cc2)c(=O)n1Cc1ccccc1` the outcome was “inactive”. In the case of `COc1ccc(S(=O)(=O)NC2CCCCC2)cc1C`, the outcome is reported as “inactive”. With `O=C(Nc1ccccc1C(=O)N/N=C/c1ccccc1)c1ccco1` the outcome was “inactive”. In the case of `Cc1cc(C(=O)NC(C)CCC(C)C)c2ccccc2n1` (stereo not given), the outcome is reported as “inactive”. For `CONc1nc(NC(C)(C)C)nc(OCC#N)n1`, the outcome was “inactive”. In the case of `COc1ccc(CCN(C)C(=O)c2oc3ccccc3c2C)cc1OC`, the outcome is reported as “inactive”. With `COc1ccc2oc(C(=O)Nc3nnc(C)s3)c(C)c2c1` the outcome was “inactive”. With `Cc1ccc(S(=O)(=O)N(CC(=O)Nc2ccc(C)cc2C)C(=O)N2CCN(C)CC2)cc1` the outcome was “inactive”. With `CCC(c1nnnn1-c1ccc2c(c1)OCCO2)N1CCc2ccccc2C1` (stereo not given) the outcome was “inactive”. With `CCOc1cc(CNc2cccc3[nH]c(C)nc23)ccc1OC` the outcome was “inactive”. With `CCOC(=O)c1cnc2ccc(OCC)cc2c1N1CCN(c2ccccc2)CC1` the outcome was “inactive”. With `O=C(Nc1cccnc1)c1cnn2c(C(F)F)cc(C3CC3)nc12` the outcome was “inactive”. In the case of `C[C@@H]1CN([C@@H](C)CO)C(=O)CCCn2nncc2CO[C@H]1CN(C)Cc1ccccc1`, the outcome is reported as “inactive”. In the case of `C[C@@H]1CN([C@H](C)CO)C(=O)c2cc(C#CCN(C)C)cnc2O[C@H]1CN(C)S(=O)(=O)c1cn(C)cn1`, the outcome is reported as “inactive”. For `C[C@@H]1CN([C@H](C)CO)S(=O)(=O)c2ccc(-c3ccc(C#N)cc3)cc2O[C@H]1CN(C)C`, the outcome was “inactive”. With `C[C@@H]1CN([C@H](C)CO)C(=O)Cc2cc(NC(=O)CCCN(C)C)ccc2O[C@H]1CN(C)Cc1ccc(-c2ccccc2)cc1` the outcome was “inactive”. For `C[C@H]1CN([C@@H](C)CO)C(=O)c2ccccc2-c2ccccc2CO[C@@H]1CN(C)Cc1ccc(Cl)c(Cl)c1`, the outcome was “inactive”. In the case of `C[C@H]1CN([C@@H](C)CO)C(=O)c2ccccc2-c2ccccc2CO[C@@H]1CN(C)Cc1cccc(C(F)(F)F)c1`, the outcome is reported as “inactive”. In the case of `C[C@@H]1CN([C@@H](C)CO)C(=O)c2cccc(NC(=O)Nc3ccc(C(F)(F)F)cc3)c2O[C@H]1CN(C)Cc1ccc(Cl)c(Cl)c1`, the outcome is reported as “inactive”. For `Cc1cccc(C)c1-n1nnnc1C1(C)CCC(=O)N1Cc1cccs1` (stereo not given), the outcome was “inactive”. For `Cc1ccc(-n2ncc3c2CC(C)(C)CC3NC(=O)CCCN2CCCC2=O)cc1` (stereo not given), the outcome was “inactive”. With `CCN(CC)CCn1c(=N)n(CC(O)COc2ccccc2)c2ccccc21` (stereo not given) the outcome was “inactive”. In the case of `COCCNc1nc(Oc2cncc(Cl)c2)c2sccc2n1`, the outcome is reported as “inactive”. In the case of `Cc1ccc(C)c(S(=O)(=O)Nc2ccc(C(=O)N3CCC3)cc2)c1`, the outcome is reported as “inactive”. For `N#Cc1cccnc1Nc1cccc(Cl)c1`, the outcome was “inactive”. With `Cc1nc2ccccc2c(=O)n1/N=C/c1ccc(N(C)C)cc1` the outcome was “inactive”. For `C[C@@H]1CN([C@H](C)CO)C(=O)c2cc(C#CCc3ccccc3)cnc2O[C@H]1CN(C)C(=O)C1CCC1`, the outcome was “inactive”. With `Cc1noc(C)c1NC(=O)N(C)C[C@H]1Oc2c(NC(=O)C3CCCCC3)cccc2C(=O)N([C@H](C)CO)C[C@@H]1C` the outcome was “inactive”. With `CCOC(=O)c1sc(NC(C)=O)nc1-c1ccccc1` the outcome was “inactive”. For `CN(C(=O)COC(=O)c1cccs1)c1ccccc1`, the outcome was “inactive”. For `O=C(O)C(Cc1ccc(O)cc1)N1C(=O)c2ccccc2C1=O` (stereo not given), the outcome was “inactive”. For `CCOc1ccccc1Nc1cc2n(c(=O)n1)CCc1cc(OC)c(OC)cc1-2`, the outcome was “inactive”. With `COC(=O)c1cccc(-n2c(=O)n(Cc3ccccc3)c(=O)c3[nH]cnc32)c1C` the outcome was “inactive”. In the case of `O=C(O)c1ccc(S(=O)(=O)N2CCC3(CC2)CC(=O)c2ccccc2O3)cc1`, the outcome is reported as “inactive”. In the case of `CCOC(=O)c1c(C)[nH]c(C(=O)COC(=O)c2cnccn2)c1C`, the outcome is reported as “inactive”. For `CCOc1ncccc1C(=O)Nc1ccc(S(=O)(=O)Nc2nc(C)cc(C)n2)cc1`, the outcome was “inactive”. In the case of `COc1ccc(N/C=C/C(=O)c2ccc(Cl)cc2)cc1`, the outcome is reported as “inactive”. In the case of `COc1cc2ccc(CC(=O)O)cc2cc1OC`, the outcome is reported as “inactive”. With `C[C@H](O)[C@@H]1CN2CCc3ccc(-c4ccc5c(c4)OCO5)cc3[C@@H]2C[C@@H]1N(C)C(=O)c1cccc(Cl)c1` the outcome was “inactive”. In the case of `CC(O)c1nc2ccc(Cc3ccc4nc(C(C)O)[nH]c4c3)cc2[nH]1` (stereo not given), the outcome is reported as “inactive”. With `O=C(Cc1csc(NC(=O)c2ccccc2)n1)NO` the outcome was “inactive”. For `Cc1ccc(-c2csc(NC(=O)CCCc3cccs3)n2)cc1`, the outcome was “inactive”. For `CCc1c(C(=O)Nc2ccc(C)c(C)c2)[nH]c(C)c1C(C)=O`, the outcome was “inactive”. For `CC(=O)Nc1ccc(-c2ccnc3c2CC(C)(C(=O)Nc2cccc(OC(F)(F)F)c2)O3)cc1` (stereo not given), the outcome was “inactive”. With `CCSc1ncnc2c(C#N)c3n(c12)CCCCC3` the outcome was “inactive”. In the case of `CN1CCCC1CCNC1C2CC3CC(C2)CC1C3` (stereo not given), the outcome is reported as “inactive”. For `Cc1c(C(=O)N(C)CCc2cnn(C)c2)oc2c(F)cccc12`, the outcome was “inactive”. In the case of `COC(=O)C[C@@H]1OC[C@H](C(C)C)N1S(=O)(=O)c1ccc(C)cc1`, the outcome is reported as “inactive”. For `Cc1ccc(-n2nc3c(c2NC(=O)C2CC2)CS(=O)(=O)C3)cc1`, the outcome was “inactive”. For `CCc1cc(=O)oc2c(CNCc3ccc(OC)cc3OC)c(O)c(Cl)cc12`, the outcome was “inactive”. For `COc1ccc(S(=O)(=O)N2CCCCC2)cc1NC(=O)C1CCCC1`, the outcome was “inactive”. For `CN1CCN(c2ccc(NC(=O)c3ccc(Oc4ccccc4)cc3)cc2)CC1`, the outcome was “inactive”. For `N#Cc1cnn2c(C(F)(F)F)cc(-c3ccccc3)nc12`, the outcome was “inactive”. In the case of `CCCCc1nnc2c(N(C)S(=O)(=O)c3ccccc3)nc3ccccc3n12`, the outcome is reported as “inactive”. In the case of `O=C(CCn1nc(-c2ccc(Cl)cc2)ccc1=O)NCCCN1CCCCCC1`, the outcome is reported as “inactive”. With `Cc1cc(-c2ccc(Cl)cc2)n2nc(C)cc2n1` the outcome was “inactive”. For `COc1ccc(-n2c3c(c(=O)[nH]c2=O)C(NS(=O)(=O)c2ccc(Cl)cc2)(C(F)(F)F)C(=O)N3)cc1` (stereo not given), the outcome was “inactive”. With `O=C(NCCc1ccccc1)c1cc(-c2ccc3c(c2)OCO3)on1` the outcome was “inactive”. For `CC(=O)Cc1nsc(NC(=O)c2ccc(-c3cccc(Cl)c3)o2)n1`, the outcome was “inactive”. In the case of `CCOc1cccc2cc(C(=O)Nc3cc(C)on3)c(=O)oc12`, the outcome is reported as “inactive”. With `CCOc1ccc(CCNC(=O)c2cc(C)on2)cc1OCC` the outcome was “inactive”. In the case of `CC(=O)c1cccc(NC2c3ncccc3C(=O)N2Cc2ccco2)c1` (stereo not given), the outcome is reported as “inactive”. In the case of `COC(C)(C)c1cc(C(C)(C)C)nc(N)n1`, the outcome is reported as “inactive”. With `O=C(O)CCN1c2ccccc2Sc2ccccc21` the outcome was “inactive”. With `CC1=NN(C(N)=S)C(=O)C1N=Nc1ccccc1C` (stereo not given) the outcome was “inactive”. With `O=c1cc(-c2cccc(Br)c2)nc(-c2ccccc2F)o1` the outcome was “inactive”. For `COc1cccc(-c2nnn(CC(=O)O)n2)c1`, the outcome was “inactive”. With `C1CCN(CCCNC2C3CC4CC(C3)CC2C4)C1` (stereo not given) the outcome was “inactive”. With `CC(=O)Nc1nc(CC(C)C)cc(-c2ccco2)c1C#N` the outcome was “inactive”. For `CC(C(=O)N1CCC(C(N)=O)CC1)N(c1ccc(Oc2ccccc2)cc1)S(C)(=O)=O` (stereo not given), the outcome was “inactive”. For `COc1ccc(C(=O)NCC(=O)OCC(=O)Nc2ccc(C)c(S(=O)(=O)N(C)C)c2)cc1OC`, the outcome was “inactive”. For `c1nc(N2CCOCC2)c2c3c(sc2n1)CCCC3`, the outcome was “inactive”. For `N#CC1=C(N)Oc2nc(-c3ccccc3)[nH]c2C1c1cccnc1` (stereo not given), the outcome was “inactive”. With `COc1cc(/C=N/NC(=O)C(C)n2nnc3ccccc32)ccc1O` (stereo not given) the outcome was “inactive”. In the case of `CCC(=O)Nc1ccc(C(=O)N/N=C/c2cccnc2)cc1`, the outcome is reported as “inactive”. In the case of `COc1ccc(N2CCN(S(=O)(=O)c3ccc(-c4cc(C)no4)s3)CC2)cc1`, the outcome is reported as “inactive”. In the case of `Cc1ccc(S(=O)(=O)N2CCN(C(=O)COC(=O)c3ccc(O)cc3)CC2)c(C)c1`, the outcome is reported as “inactive”. In the case of `Cc1ccc(C(C)C)c(OCCNCCc2ccccc2)c1`, the outcome is reported as “inactive”. In the case of `Cc1nn(-c2ccccc2)c2c1C(O)CC(C)(C)C2` (stereo not given), the outcome is reported as “inactive”. With `CC/C(O)=C1\C(=O)CC(c2ccccc2)CC1=NC(C)C` (stereo not given) the outcome was “inactive”. In the case of `COc1ccc(CCNC(=O)COC(=O)c2cncc(Br)c2)cc1OC`, the outcome is reported as “inactive”. With `CCc1ccc(OCC(=O)NC(=S)Nc2ccc(C)cc2C)c(Br)c1` the outcome was “inactive”. For `CCOC(=O)C1=NN(C(=O)Nc2cccc(C(F)(F)F)c2)C2C(=O)N(c3cccc(C(F)(F)F)c3)C(=O)C12` (stereo not given), the outcome was “inactive”. For `C[C@@H]1CC2=C(C(=O)OC(C)(C)O2)[C@H](c2ccc(Cl)cc2)O1`, the outcome was “inactive”. For `Cn1c(=O)c(=O)n(C)c2cc(S(=O)(=O)N3CCN(c4ccc(F)cc4)CC3)ccc21`, the outcome was “inactive”. For `COc1ccc(C2=NOC(C(=O)NCc3ccccn3)C2)cc1OC` (stereo not given), the outcome was “inactive”. For `COc1ccc(-c2cnc(N)nc2-c2ccc(OC)cc2)cc1`, the outcome was “inactive”. In the case of `CCOc1ccc(CCNC(=O)COC(=O)c2cccnc2SC)cc1OCC`, the outcome is reported as “inactive”. With `CC(C)c1ccc2oc(=O)cc(CN3CCCCC3)c2c1` the outcome was “inactive”. For `CC1=C(C(=O)N2CCOCC2)CC(CC(=O)NCCCN(C)C)C(=O)N1CCCN1CCCC1=O` (stereo not given), the outcome was “inactive”.
